# Only some compounds are listed: those with a hit (about 1.2% of all), similar ones and a draw of the others.
# PG9 binder: PG9 antibody binding by small molecule | TR-FRET gp120-PG9 antibody binding | inhibition, % at 6.7 µM | 360,000 tested, 0.43% active | AID 624416; in the data active = inhibition above about 8.5%
# PKA-R2B activ: PKA-R2B complex activation; P22694+P31323; PKA-R2B holoenzyme dissociation, Cy5-IP20 fluorescence polarization; R2B truncated from residue 108, S112A mutant; 0% DMSO only, 100% 113 µM cGMP; activation, % at 11.4 µM; 340,000 tested, 0.079% active; AID 504700;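 active = activation above a cutoff set at the mean over all compounds plus 3 SD, cut at about 18% in these data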;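 note: higher means more holoenzyme dissociation and a rise in polarization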
# NR1D1 modulator: modulators of human Rev-erb alpha DNA binding | Rev-erbα–FITC-DNA binding, fluorescence polarization, 90 min | 370,000 tested, 0.79% active | activity, % at 10 µM;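 active = activity above about 14%, limit read from the data; passing the limit was not always enough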;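 note: 0% = DMSO wells with 35 nM protein and 100% = DMSO wells with 750 nM protein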
# Target sequence (P20393 whole entry, looked up): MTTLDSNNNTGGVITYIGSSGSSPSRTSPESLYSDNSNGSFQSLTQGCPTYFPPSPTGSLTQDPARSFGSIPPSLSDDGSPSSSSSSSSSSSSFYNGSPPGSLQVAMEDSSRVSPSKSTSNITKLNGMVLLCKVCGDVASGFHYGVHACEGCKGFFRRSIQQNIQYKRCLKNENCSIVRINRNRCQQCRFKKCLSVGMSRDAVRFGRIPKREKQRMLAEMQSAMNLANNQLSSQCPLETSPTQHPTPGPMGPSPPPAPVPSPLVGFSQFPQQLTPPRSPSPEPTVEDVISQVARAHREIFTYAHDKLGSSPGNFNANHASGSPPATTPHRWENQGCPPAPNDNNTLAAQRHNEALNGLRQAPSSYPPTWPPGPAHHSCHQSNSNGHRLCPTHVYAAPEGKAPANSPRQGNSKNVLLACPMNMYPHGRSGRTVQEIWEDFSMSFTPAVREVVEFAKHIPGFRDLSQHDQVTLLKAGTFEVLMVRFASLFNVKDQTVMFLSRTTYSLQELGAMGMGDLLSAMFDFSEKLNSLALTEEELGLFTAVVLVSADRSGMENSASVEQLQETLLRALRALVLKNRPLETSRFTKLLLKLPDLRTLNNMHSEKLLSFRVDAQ
# PKA-R1A activ: PKA-R1A complex activation; AID 504707; PKA-R1A dissociation, Cy5-IP20 fluorescence polarization; scaled: DMSO 0%, 113 µM cGMP 100%; activation, % at 11.4 µM; 340,000 tested, 0.083% active;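 active = percent activation above the mean of all tested compounds plus 3 SD, cut at about 19% in these data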;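 note: higher means more PKAc released from R1A so a rise in polarization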
# Starred values were filed as active, the others as inactive; . = no result shown.
SMILES,PG9 binder,PKA-R2B activ,NR1D1 modulator,PKA-R1A activ
COc1ccc(C(=O)OCC(=O)c2cc(OC)ccc2OC)c(OC)c1,3,-7,1,11
Cc1ccccc1Cn1cc(COC(=O)N2CCOCC2)nn1,.,.,5,.
O=C(C1CCCN1S(=O)(=O)c1ccccc1[N+](=O)[O-])N1CCc2ccccc2C1 (stereo not given),.,.,1,.
O=C(O)CSc1nnnn1-c1ccc2c(c1)OCCO2,1,-5,-5,-13
CCc1ccc(-n2c(SCC(=O)Nc3cccc(S(=O)(=O)NC4=NCCCCC4)c3)nc3ccccc3c2=O)cc1,0,-5,-3,-4
Cn1ccsc1=NC(=O)c1ccccc1F,1,6,-1,7
CCOc1cc(-c2noc(CCC(=O)NCC3CCCO3)n2)ccc1OC (stereo not given),-1,-13,-1,-6
CN(Cc1ccccc1)C(=O)OCc1cn(Cc2cccc(Cl)c2)nn1,.,.,9,.
COc1ccc(Oc2c(Br)cnn(Cc3cccc4ccccc34)c2=O)cc1,.,.,5,.
CN(C)S(=O)(=O)N1CCN(CC(O)COc2ccc3cc(Br)ccc3c2)CC1 (stereo not given),1,-4,1,1
CCOc1ccc(/C(O)=C2/C(=O)C(=O)N(CCOCCO)C2c2cccnc2)cc1 (stereo not given),9.0*,8,-5,-11
NS(=O)(=O)c1cc2c(cc1Cl)CN(C1CCCCC1)C2=O,.,.,-7,.
COC(=O)C1C(=O)C2=C(CC1C)NC(C)=C(C(=O)OC(C)C)C2c1ccc(OC)c(O)c1 (stereo not given),3,12,3,20*
C=CCn1c(SCC(=O)Nc2sccc2C(N)=O)nc2ccc(Cl)cc2c1=O,-2,-3,3,4
Cn1c(SCC2CCC2)nnc1-c1ccco1,.,.,1,.
COc1ccc(NC(=O)c2cc3c(COC(C)=O)cnc(C)c3oc2=Nc2cccc(C(=O)O)c2)c(OC)c1,.,-3,.,19*
Cc1ccc2c(CC(=O)OCc3cc(=O)n4c(n3)sc3ccccc34)coc2c1,3,-6,-6,-3
CCCC1CCC2(CC1)CCC2OC(=S)NCCc1ccc(Cl)cc1 (stereo not given),.,.,0,.
O=C(Nc1cccc(F)c1)c1ccc2c(c1)OCO2,-1,3,1,-13
O=C(CSC1=NCCS1)NC(c1ccccc1)c1ccccc1,0,3,-1,19*
COC(=O)[C@]12C[C@H](CC(=O)NCc3cccc4ccccc34)C(=O)N(Cc3ccc(Cl)cc3Cl)C1=C[C@H](C(C)(C)C)O[C@@H]2C,.,.,2,.
CCOC(=O)c1c(C)nc2c(c1-c1ccccc1)C(=O)c1ccccc1-2,-2,10,0,20*
O=[N+]([O-])c1ccc(N2CCN(Cc3ccccc3)CC2)s1,-2,0,19,-4
Cc1ccc(NC(=O)CSc2nnc(-c3cnccn3)n2-c2ccccc2)cc1,16*,3,19,0
Cn1nc(C(C)(C)C)cc1NC(=O)C1(C)CCN1C(=O)CCc1ccccc1 (stereo not given),0,.,-3,.
SMILES,PG9 binder,PKA-R2B activ,NR1D1 modulator,PKA-R1A activ
C[C@]12CCC(=O)C=C1CCC1C2[C@@H](O)C[C@@]2(C)C1CC[C@]2(O)C(=O)CO (stereo not given in full),.,.,-7,.
CC(C)C[C@H](NC1(C(=O)NC2CCCCC2)CCC1)C(=O)NCC(c1ccccc1)c1ccccc1,.,.,-8,.
Cc1cccc(NC(=O)C2CCN(c3ncccn3)CC2)c1C,.,.,5,.
CCn1c(SCC(=O)Nc2ccc(Cl)cc2)nc2nc3c(cc2c1=O)CCCC3,5,-16,0,0
O=C(NCCCc1ccccc1)C1CCN(c2nc(-c3ccc(Br)cc3)cs2)CC1,.,.,-2,.
O=C(c1ccccc1)n1ccc2ccc(-c3ccc4ccn(C(=O)c5ccccc5)c4c3)cc21,.,.,-3,.
CC(C)[C@H]1Cn2nncc2Cn2c3ccccc3c(=O)n21,.,.,2,.
CCOC(=O)CC[C@@H]1CC[C@]2(CCCN(Cc3ccc(OC)cc3)C2)O1,.,.,-1,.
O=C(NCCc1ccccc1)c1ccc(Sc2ccccc2Cl)c([N+](=O)[O-])c1,.,.,2,.
C=CCOc1cccc(C2/C(=C(\O)c3ccc4c(c3)OCCO4)C(=O)C(=O)N2Cc2cccnc2)c1 (stereo not given),14*,4,2,-4
CCC(=O)N[C@@H]1C[C@@H]2O[C@@H](CO)CC[C@@H]2O[C@@H]1CCc1ccc(-c2cccc(OC)c2)cc1,.,.,-1,.
COCC(=O)Nc1c(C(=O)Nc2ccccc2OC)oc2ccccc12,1,3,23,-5
O=C(NC1CCCCN(Cc2ccc(Cl)cc2)C1=O)c1cc(-c2ccccc2)no1 (stereo not given),.,.,3,.
Cc1cccc(C(=O)NCC(=O)OCC(=O)NCCNC(=O)COC(=O)CNC(=O)c2cccc(C)c2)c1,0,-2,-8,5
COc1ccc2[nH]c3c4c(ccc3c2c1)C(=O)C=CC4=O,10*,1,-3,5
COc1ccc(C(=O)Nc2nnc(C)s2)cc1S(=O)(=O)N1CCOCC1,1,-8,-3,-11
O=C1c2c(O)cccc2C(C2OC(CO)C(O)C(O)C2O)c2cc(CO)cc(O)c21 (stereo not given),.,.,0,.
O=c1[nH]cnc2c1C(c1ccc(Cl)cc1)c1c(nc[nH]c1=O)O2,.,-3,.,19*
Nc1ccc(-c2nc3ccc(C(=O)O)cc3s2)cc1,-1,1,-8,1

# Source: PubChem
